Sampled rows, rich in hits. Any-hit rate of the full collection: about 2.4%.
D2 ag-1: human D2 receptor agonism in beta-arrestin assay; P14416; DiscoveRx PathHunter D2 beta-arrestin, luminescence, 90 min; 100% = 57 uM dopamine signal; activation, % (concentration not given with the values); actives 0.084% (n = 360,000); in the data active means activation above about 40%; inconclusive means between about 15% and that limit
Target sequence (P14416 whole entry, looked up): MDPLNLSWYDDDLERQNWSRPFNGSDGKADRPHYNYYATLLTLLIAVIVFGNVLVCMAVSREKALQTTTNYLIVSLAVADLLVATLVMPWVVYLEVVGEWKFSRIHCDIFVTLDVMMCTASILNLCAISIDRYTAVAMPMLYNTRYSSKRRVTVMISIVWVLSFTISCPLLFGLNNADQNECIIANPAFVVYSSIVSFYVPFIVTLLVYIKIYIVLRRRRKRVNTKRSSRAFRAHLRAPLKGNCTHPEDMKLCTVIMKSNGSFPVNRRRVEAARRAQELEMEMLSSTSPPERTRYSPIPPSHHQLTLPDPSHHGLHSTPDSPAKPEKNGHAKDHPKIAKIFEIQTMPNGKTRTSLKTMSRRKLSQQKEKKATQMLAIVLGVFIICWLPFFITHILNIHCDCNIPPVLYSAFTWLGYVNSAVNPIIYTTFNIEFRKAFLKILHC
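DiscoveRx PathHunter D2 beta-arrestin cells (2,100/well) attached overnight, then compound-stimulated 90 min at 37 C in HBSS/10 mM HEPES/0.1% Tween-20 buffer; beta-galactosidase complementation read by luminescence after 1 h at ambient temperature. Dopamine 57 uM final (EC100) as control.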
D2 PAM-1: human D2 receptor positive allosteric modulation; P14416; DiscoveRx D2 beta-arrestin cells, luminescence, 90 min; 100% = 57 uM dopamine signal; potentiation, % (no concentration beside the values); actives 0.23% (n = 360,000); in the data active means potentiation above about 50%; inconclusive means mostly about 30% to 49%
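PathHunter D2 cells, attached overnight at 37 deg C, received compound in DMSO plus dopamine at EC20 (50 nM final) for 90 min at 37 deg C. Beta-arrestin recruitment was read as luminescence after 1 h with detection reagent at ambient temperature.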
D2 antag: antagonists of human D2 dopamine receptor. P14416. HEK293 TREx D2 cells, calcium flux, dopamine EC80. inhibition, % at 10 µM. actives 2% (n = 340,000); in the data active means inhibition above about 30%; inactive means below that, where a call was filed; further: 0% is about no effect
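Antagonism is scored as inhibition of an EC80 dopamine-evoked calcium signal in a force-coupled, tetracycline-inducible HEK293 T-REx D2 line, with compound present 180 s before agonist.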
D2 ag-2: agonists of human D2 dopamine receptor | actives 0.53% (n = 340,000) | HEK293 T-REx D2 cells, calcium flux agonist mode | activation, % at 2 µM | P14416;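 active means activation over 3 SD above normal in the single-dose calcium agonist read, cut at about 30% in these data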; further: 0% is about no effect
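In this primary screen, compounds producing a positive calcium signal within 180 s of addition to tetracycline-induced, force-coupled HEK293 Trex D2 cells are flagged; cells are dye-loaded with a no-wash calcium kit beforehand.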
D2 PAM-2: positive allosteric modulators of human D2 dopamine receptor; actives 0.34% (n = 340,000); potentiation, % at 10 µM; HEK293 T-REx D2, calcium flux, EC20 dopamine potentiation; P14416; AID 485347;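 active means potentiation over 3 SD above the plate norm, cut at about 30% in these data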; further: 0% is about no effect
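Using a no-wash calcium dye in inducible, force-coupled HEK293 Trex cells expressing D2, we tracked fluorescence each second for 180 s after compound, then for 180 s after EC20 dopamine to detect augmented signalling.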
An asterisk follows results filed as active; ? = inconclusive; / = not tested or not shown.

SMILES | D2 ag-1 | D2 PAM-1 | D2 antag | D2 ag-2 | D2 PAM-2
Cc1nc2c3ccccc3n(CCN3CCCCC3)c2s1 | / | / | 40* | -1 | 4
O=C(Cc1cccs1)Nc1ccc(NC(=O)c2ccco2)cc1 | 2 | 1 | 31* | 0 | -11
COCCCn1c(SCC(=O)NC2CCCCC2)nnc1-c1ccncc1 | -4 | ? | 1 | 2 | -4
CCC1Cc2[nH]c(=S)[nH]c(=O)c2C(c2ccc(Cl)cc2)O1 (stereo not given) | -4 | -13 | / | / | /
Cc1cc(OCC(=O)NCCN2CCOCC2)c2c(C)c(C)c(=O)oc2c1 | -2 | -2 | -9 | 0 | 33*
O=C1C(NS(=O)(=O)c2cccs2)=C(N2CCOCC2)C(=O)c2ccccc21 | -6 | -20 | 38* | 0 | 3
O=C(Cn1ncc2c([nH]c3ccccc32)c1=O)NCc1cccc(Cl)c1 | / | / | / | 0 | 3
CCOC(=O)N1CCC(NCCNC(=O)c2ccc(Cl)cc2)CC1 | 0 | -29 | 59* | 0 | -26
COc1cc2[nH]c(C(=O)NCCc3ccccc3)cc2c(OC)c1OC | -1 | -24 | 79* | -1 | -14
O=C(CCCCCn1c(=O)c2sccc2n(CC(=O)Nc2cc(C(F)(F)F)ccc2Cl)c1=O)NCc1ccccc1Cl | / | / | / | 2 | -7
COc1ccc(NC(=O)c2cnc[nH]2)cc1 | / | / | / | -1 | 15
OCCN1CCN(c2ncnc3nc[nH]c23)CC1 | -2 | -3 | 34* | 1 | -9
Cc1ccc(SCC(=O)OCC(=O)N(C)CC(=O)Nc2ccccc2Cl)cc1C | 1 | 6 | 33* | 2 | -1
O=C1c2cccnc2-c2ncccc21 | -3 | -1 | / | / | /
CCOc1cc(C(=O)NCCN2CCOCC2)cc(OCC)c1OCC | -3 | -13 | 18 | -2 | 42*
CCn1ccnc1CN1CCCC(CO)(Cc2cccc(OC)c2)C1 (stereo not given) | -5 | -19 | 11 | -1 | -4
CC(C)Oc1ccc(S(=O)(=O)N2CCCCC2)cc1NC(=O)CN1CCCC1c1cccs1 (stereo not given) | 0 | -1 | 33* | 0 | -4
CC1(C(=O)NNC(=O)c2ccc([N+](=O)[O-])cc2)CC1(Br)Br (stereo not given) | -5 | -28 | 37* | 0 | 4
Cc1ccc(CSCC(=O)Nc2ccccc2C(=O)O)cc1 | 5 | 52* | -9 | -3 | -1
COc1ccc(CCNC(=O)c2ccc3c(c2)OCCO3)cc1 | 1 | -3 | 0 | 2 | 1
O=C(CCC(=O)N1CCOc2ccc(Cl)cc21)NCCCN1CCN(Cc2ccccc2)CC1 | 0 | -13 | 41* | 1 | -15
COC(=O)c1ccc(CN2CCc3ccc(NC(=O)c4ccncc4)cc3C2)cc1 | 3 | -37 | 35* | 1 | -13
CCC(Cn1nnc2ccccc2c1=O)NC(=O)Nc1ccccc1Cl (stereo not given) | / | / | / | -1 | 15
COc1cccc(CC2(CO)CCN(Cc3ccc4cccc(F)c4n3)CC2)c1 | 1 | -23 | 62* | 0 | -22
NC(N)=NCCCC(NC(=O)c1ccccc1)C(=O)Nc1ccc([N+](=O)[O-])cc1 (stereo not given) | -5 | -5 | 75* | -1 | -12
SMILES | D2 ag-1 | D2 PAM-1 | D2 antag | D2 ag-2 | D2 PAM-2
Clc1ccc(CN2C3=NCCCN3c3ccccc32)cc1 | -10 | -6 | 3 | 1 | 6
Nc1cc(=O)[nH]c(SCC(=O)Nc2cc(S(=O)(=O)N3CCCCC3)ccc2Cl)n1 | -1 | 3 | -12 | -1 | 13
O=C(NCCCN1CCCC1)Nc1ccc(F)cc1 | 3 | -15 | -6 | 0 | -7
Cc1cc(C)c(NC(=O)C(C)n2c(=O)c(C(F)(F)F)nc3ccccc32)c(C)c1 (stereo not given) | / | / | / | 0 | 11
O=C(NC1CCCCC1)[C@H](O)[C@@H](O)C(=O)NC1CCCCC1 | -1 | -1 | 49* | 0 | -6
CCc1c(C)sc2c1CCN(Cc1cccc(OC)c1)C2c1ccccc1 (stereo not given) | / | / | / | 0 | -2
O=C(O)c1ccccc1-c1nc2ccccc2[nH]1 | 1 | -2 | -6 | 2 | 1
O=C(c1ccc(Oc2ccccc2)cc1)c1nc2c(n1O)CCCC2 | 5 | 1 | 31* | 0 | 4

Screening results: PubChem BioAssay, National Center for Advancing Translational Sciences (NCATS)
